PubChem BioAssay (EPA / NIEHS)
Inconclusive results are not listed. Activity calls are given as the source filed them. The calls were made as follows: active = hit-call score of the fitted dose curve at least 0.9, where 1 is the maximum; inconclusive = response in the unintended direction; inactive = score below 0.9.

Experiment: ATG_GAL4_TRANS: Attagene TRANS-FACTORIAL HepG2 Assay for GAL4 (Internal Marker) (AID 2282976)
Conditions: HepG2 Attagene TRANS GAL4 internal marker reporter
Method: ATG_TRANS is a cell-based, multiplexed-readout assay that uses HepG2, a human liver cell line, with measurements taken at 24 hours after chemical dosing in a 24-well plate.ATG_GAL4_TRANS is one of 30 assay component(s) measured or calculated from the ATG_TRANS assay. It is designed to make measurements of mRNA induction, a form of inducible reporter, as detected with fluorescence intensity signals by Reverse transcription polymerase chain reaction (RT-PCR) and Capillary electrophoresis technology.Data from the assay component ATG_GAL4_TRANS was analyzed into 1 assay endpoint. This assay endpoint, ATG_GAL4_TRANS, was analyzed in the positive analysis fitting direction relative to DMSO as the negative control and baseline of activity. Using a type of inducible reporter, measures of mRNA for gain-of-signal activity can be used to understand the background control at the transcription factor-level as they relate to the gene . Furthermore, this assay endpoint can be referred to as a secondary readout, because this assay has produced multiple assay endpoints where this one serves a background control function. To generalize the intended target to other relatable targets, this assay endpoint is annotated to the background measurement intended target family, where the subfamily is baseline control.
Human liver HepG2 cells are transiently transfected with multiple reporter transcription units (MRTUs) in 6-well plates using FuGene 6 reagent (Roche; 3 ml FuGene/1 mg DNA). The MRTU constructs are regulated by a cis-regulating element (promoter). […] A major difference between the CIS and TRANS system is that in CIS activities of endogenous TFs are measured, whereas the TRANS assay evaluates changes in activities of exogenous, chimeric NR-Gal4 proteins. […] At the end of 24 hour incubation, total RNA was isolated using TriZol reagent (Invitrogen). The isolated RNA is then reverse-transcribed using oligo(dT) primer and Mo-MLV reverse transcriptase (Invitrogen) with DNAse I (Ambion) treatment for 30 min. The one-tenth of the produced cDNA was amplified by PCR using Taq DNA polymerase (Invitrogen) and two reporter sequence-specific primers. The PCR products were fluorescently labeled by primer extension with 6-arboxyfluorescein (6-FAM) 5'-labeled reporter sequence-specific primer (2 min at 95 C, 20 s at 68 C and 10 min at 72 C) and these products were digested with 5U of HpaI (New England Biolabs) for 2h at 37 C. The fragments were purified using Qiaquick PCR columns (Qiagen), analyzed on an ABI 3130xL genetic analyzer (Applied Biosystems) with peak positions identified by using a set of X-rhodamine (ROX)-labeled MapMarker1000 molecular weight standards (BioVentures). The raw capillary electrophoresis data was processed using Attagraph software (Attagene).

Compound | outcome
CC(=O)CC(=O)N(C)C | inactive
CCCCC(CC)COCCO (stereo not given) | inactive
CC(=O)c1ccc2ccccc2c1 | inactive
COC(=O)c1ccc(C(=O)OC)cc1 | inactive
CC(C)(C)c1ccc(S)cc1 | inactive
NC(=O)c1cccnc1 | inactive
CCn1cc(C(=O)O)c(=O)c2ccc(C)nc21 | inactive
CCc1cccc(O)c1 | inactive
CCCO | inactive
CC12CCC(C1)C(C)(C)C2O (stereo not given) | inactive
CC(C)=CC(=O)O | inactive
CCCCOCCOCCOCCO | inactive
CC(=O)c1ccc(C)cc1 | inactive
CCOc1ccc(NC(C)=O)cc1 | inactive
CCCCCCCCCC(=O)OCC | inactive
CCC(=O)OC/C=C(\C)CCC=C(C)C | inactive
CC(C)=CCCC(C)=CC(=O)O | inactive
CCCCOCCOCCO | inactive
NS(=O)(=O)c1cc(C(=O)O)c(NCc2ccco2)cc1Cl | inactive
C1CCCNCC1 | inactive

Compound | outcome
CC(O)CN (stereo not given) | inactive
CC(=O)c1ccc(O)cc1 | inactive
CCCCCC1CCC(=O)O1 (stereo not given) | inactive
CC/C=C\CCCCO | inactive
CCC(CC)CO | inactive
C=CCOCC(O)CO (stereo not given) | inactive
C=CC(=O)OCCCCCC | inactive
CNC(=C[N+](=O)[O-])NCCSCc1ccc(CN(C)C)o1 | inactive
CCOC(=O)C=Cc1ccccc1 | inactive
c1ccc(Sc2ccccc2)cc1 | inactive
CCCC[N+](C)(CCCC)CCCC | inactive
COc1ccc(OC)cc1 | inactive
COC(=O)C(C)Oc1ccc(Oc2ncc(C(F)(F)F)cc2Cl)cc1 (stereo not given) | inactive
CCCCCCCCCCCCOC(C)=O | inactive
C#C[C@]1(O)CC[C@H]2[C@@H]3CCc4cc(O)ccc4[C@H]3CC[C@@]21C | inactive
NC(=O)NC(N)=O | inactive
CCCCCCCC1CCCC1=O (stereo not given) | inactive
CCCCCCCCCCO[C@@H]1O[C@H](CO)[C@@H](O)[C@H](O)[C@H]1O | inactive
NC(N)=S | inactive
O=C(C=Cc1ccccc1)OCCCc1ccccc1 | inactive
